Test [1] is described as follows: Quantitative highthroughput screen to assess conditional lethalithy of NOMO1 cells grown in RPMI1640 with untreated serum (RPMI+s) (AID 1963876). Also: nearly all actives have a fitted effect of over 35% in size. Also: potency is read from the fitted curve at half-maximal effect.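 As to viability: 100% = DMSO wells and 0% = empty wells without cells.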 The method in brief: (§1)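 Each medium arm—HPLM with 10% dialyzed FBS, or RPMI1640 with 5 mM glucose and 10% untreated or dialyzed FBS—was screened against an 11-point, 3-fold compound titration for 48 h at 37 °C, with CellTiter-Glo luminescence as endpoint.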

Test [2] is described as follows: Quantitative highthroughput screen to assess conditional lethalithy of NOMO1 cells grown in RPMI1640 with dialyzed fetal bovine serum (RPMI+ds) (AID 1963877). Also: nearly all actives have a fitted effect of over 30% in size. Also: potency is read from the fitted curve at half-maximal effect.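 As to viability: series mostly up to about 46 µM; 100% = DMSO control wells and 0% = empty wells.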 A digest of the protocol: as §1
The nature of test [3]: Quantitative highthroughput screen to assess conditional lethalithy of P12 Ichikawa cells grown in RPMI1640 with dialyzed fetal bovine serum (RPMI+ds) (AID 1963880). Also: nearly all actives have a fitted effect of over 35% in size. Also: potency is read from the fitted curve at half-maximal effect.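 As to viability: 100% = DMSO wells and 0% = empty wells on each plate.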 Particulars: Potency: P12-Ichikawa viability. The method in brief: as §1
The nature of test [4]: Quantitative highthroughput screen to assess conditional lethalithy of P12 Ichikawa cells grown in RPMI1640 with untreated serum (RPMI+s) (AID 1963881). Also: nearly all actives have a fitted effect of over 35% in size. Also: potency is read from the fitted curve at half-maximal effect.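 As to viability: series mostly up to about 46 µM; 100% = DMSO wells and 0% = empty wells without cells.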 To be noted: Potency: viability. A digest of the protocol:
as §1

Test [5] is described as follows: Cellular viability qHTS for adrenocortical cancer (ACC) cell line SW-13 (AID 1963989).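 Also: cells grown in serum-free medium with ITS supplement; % is scaled to controls: 0 for no effect and ±100 for the full control effect; nearly all actives have a fitted effect of over 65% in size.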 Particulars: SW-13 ACC cells viability, CellTiter-Glo, 48 h; activity (max response): hits give low values. The method in brief: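 Compound titrations (up to 46 uM final, in DMSO) were applied to SW-13 cells for 48 h at 37C/5% CO2. Reading used CellTiter-Glo after 20 min at room temperature; fitted curves yielded IC50 and efficacy.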
A general note: In qHTS, concentration-response curves come from the screen itself.

Test [6] can be described thus: Cellular viability qHTS for adrenocortical cancer (ACC) cell line NCI-H295R (AID 1963990).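 Also: 0% = DMSO only wells and -100% = full killing with cytotoxic reference compound; nearly all actives have a fitted effect of over 60% in size.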 The method in brief:
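Readout: CellTiter-Glo luminescence, 20 min RT. Exposure: 48 h, 37C/5% CO2. Cells: NCI-H295R, ITS-DMEM serum-free. Range: up to 46 uM. Analysis: 4PL fit, IC50 plus efficacy.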

The nature of test [7]: Quantitative highthroughput screen to assess conditional lethalithy of P12 Ichikawa cells grown in Human Plasma-Like Medium with dialyzed fetal bovine serum (HPLM+ds) (AID 1963879). Also: nearly all actives have a fitted effect of over 35% in size. Also: potency is read from the fitted curve at half-maximal effect. As to viability: series mostly up to about 46 µM. Particulars: Potency: viability. A digest of the protocol:
as §1

Test [8] is described as follows: Quantitative highthroughput screen to assess conditional lethalithy of SEM cells grown in RPMI1640 with unreated serum (RPMI+s) (AID 1963883). Also: nearly all actives have a fitted effect of over 35% in size. Also: potency is read from the fitted curve at half-maximal effect.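 As to viability: 100% = DMSO wells and 0% = empty wells without cells.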 The method in brief:
as §1

The nature of test [9]: Quantitative highthroughput screen to assess conditional lethalithy of SEM cells grown in Human Plasma-Like Medium with dialyzed fetal bovine serum (HPLM+ds) (AID 1963882). Also: nearly all actives have a fitted effect of over 35% in size. Also: potency is read from the fitted curve at half-maximal effect. As to viability: series mostly up to about 46 µM. A digest of the protocol:
as §1

A short description of test [10]: Quantitative highthroughput screen to assess conditional lethalithy of SEM cells grown in RPMI1640 with dialyzed fetal bovine serum (RPMI+ds) (AID 1963884). A digest of the protocol: as §1

Results filed as inconclusive are left out. Calls of active or inactive are those of the source. Calls follow the shape of the dose curve; as a rule, active = well fitted curve in the direction sought with a large enough effect; inconclusive = small, poorly fitted or top-dose-only effect, or another doubt; inactive = no such curve, though single readings can be large; an effect the other way counts as inactive or inconclusive.

In the case of `CC(C)(N)C(=O)N[C@H](COCc1ccccc1)C(=O)N1CCC2(CC1)CN(S(C)(=O)=O)c1ccccc12`, the Potency result in [1] and in test [6] was “inactive” each time. Besides, the Potency in [2] is 10.5 µM (active); in test [3] it was 23.5 µM (active); in test [4] it was 26.4 µM (active). Besides, the activity (max response) in [5] is -9.29% (inactive).
For the molecule `O=C(c1ccc(C=Cc2n[nH]c3ccccc23)cc1)N1CCNCC1`, the Potency was 469 nM (active) in [1]; 0.935 µM (active) in [2]; 935 nM (active) in test [7]; 0.935 µM (active) in test [4]; 0.166 µM (active) in test [8].
As to `CCCCN(CCCC)C(=O)CN1C[C@H](c2ccc3c(c2)OCO3)[C@@H](C(=O)O)[C@@H]1c1ccc(OC)cc1`, the Potency entry in [1], in test [2], in test [7], in test [3] and in test [6] was “inactive” in each case. Further, in test [9], the Potency was 2.09 µM (active). For the same molecule, in test [5], the activity (max response) was -6% (inactive).
As to `CC(=O)N[C@H]1[C@@H]([C@H](O)[C@H](O)CO)OC(C(=O)O)=C[C@@H]1N=C(N)N`, the Potency result in [1], in test [2], in test [7], in test [3] and in test [9] was “inactive” in each case.
For the molecule `OC[C@H]1O[C@@H](O[C@H]2[C@@H](O)[C@@](O)(CO)O[C@@H]2CO)[C@H](O)[C@@H](O)[C@@H]1O`, the Potency result in [1], in test [2], in test [8] and in test [10] was “inactive” in each case.
Turning to `Nc1ccn(C[C@@H](CO)OCP(=O)(O)O)c(=O)n1`, the Potency entry in [1], in test [2], in [3], in test [4], in [9] and in test [10] was “inactive” in each case. Further, the activity (max response) in test [5] was -11.5% (inactive). The activity change, negative = viability loss in [6] is 1.71% [at 9.17 µM] (inactive).
Take `COc1ccc(-c2c(-c3ccc(O)cc3O)n[nH]c2C)cc1`: the Potency entry in test [1], in [2] and in test [3] was “inactive” each time. Also, the Potency in test [8] was 19.1 µM (active). Further, the activity (max response) in [5] is -14.3% (inactive).
Consider `O=S(=O)(NCCNCC=Cc1ccc(Br)cc1)c1cccc2cnccc12`, for which the Potency entry in test [1], in test [2] and in test [4] was “inactive” throughout.

The values are drawn from PubChem BioAssay (NCATS).
